Source: PubChem BioAssay (Sanford-Burnham Center for Chemical Genomics)
CYP2C9 activ – increases human cytochrome P450 2C9 activity; actives 1.4% (n = 96,000); recombinant CYP2C9, luciferin-H conversion, luminescence; active compounds read high; factor 1 = untreated enzyme, 0 = blocked; P11712; AID 1024; activation factor at 5 µM;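 active = activation factor of 2 or more for CYP2C9 at a 5 µM dose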;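 also: 0 = sulfaphenazole-blocked wells and 1 = vehicle-only wells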
CD11b adhes enh – CD11b/CD18-fibrinogen binding enhancement | P05107+P11215 | K562 CD11b/CD18 adhesion to fibrinogen, ATPlite luminescence | activation, % at 10 µM | actives 0.07% (n = 93,000) | AID 1499;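 active = 10 µM primary screen giving 50% or more activity, confirmed by 40% or more on retest at that dose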
CYP2C19 inhib – blocks human cytochrome P450 2C19. CYP2C19 Supersomes, luciferin-H EGE luminescence, 30 min. inhibition, % at 5 µM. actives 21% (n = 96,000);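 active = CYP2C19 inhibition above a set limit at 5 µM in the primary screen, cut at about 50% in these data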;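 also: plate controls were negative control wells for no effect and 2.5 mM tranylcypromine positive control for full effect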
Target sequence (P33261 whole entry, looked up): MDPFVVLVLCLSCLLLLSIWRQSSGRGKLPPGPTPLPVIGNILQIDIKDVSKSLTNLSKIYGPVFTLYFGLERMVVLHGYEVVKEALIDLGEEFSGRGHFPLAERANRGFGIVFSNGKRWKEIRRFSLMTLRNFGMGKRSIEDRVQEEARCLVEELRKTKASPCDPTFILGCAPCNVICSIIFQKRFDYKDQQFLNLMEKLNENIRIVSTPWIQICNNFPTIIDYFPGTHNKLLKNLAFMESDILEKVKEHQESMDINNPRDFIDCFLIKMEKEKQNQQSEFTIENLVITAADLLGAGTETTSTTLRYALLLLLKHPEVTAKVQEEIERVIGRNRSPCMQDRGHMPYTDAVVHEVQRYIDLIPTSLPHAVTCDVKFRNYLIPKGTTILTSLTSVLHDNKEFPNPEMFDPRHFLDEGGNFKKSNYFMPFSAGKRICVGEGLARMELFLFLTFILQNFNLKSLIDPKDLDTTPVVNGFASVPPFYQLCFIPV
CYP2C9 inhib – blocks human cytochrome P450 2C9. P11712. CYP2C9 Supersomes, luciferin-H conversion, luminescence. inhibition, % at 5 µM. actives 20% (n = 96,000). AID 777;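 active = blocking of liver enzyme CYP2C9 beyond about 50% at 5 µM, limit read from the data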
CYP2C19 act – cytochrome P450 2C19 (human) activation; P33261; recombinant CYP2C19, luciferin-H EGE luminescence; active compounds read high; 0 = fully inhibited enzyme, 1 = untreated enzyme; activation factor at 5 µM; 96,000 tested, under 10 active;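 active = activation factor of at least 2 at 5 µM in the primary screen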;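 also: 0 = wells with 2.5 mM tranylcypromine and 1 = vehicle-only wells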
CD11b adhes inh – blocks human CD11b/CD18 adhesion to fibrinogen | AID 1497 | inhibition, % at 10 µM | P05107+P11215 | K562 CD11b/CD18 adhesion to fibrinogen, ATPlite luminescence; Mn2+ added to activate the integrin | actives 0.54% (n = 93,000);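 active = primary inhibition of 50% or more at 10 µM, then 40% or more on retest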
* hit, by the source's call; . = no result given. Hits are enriched below; roughly 28% of the tested compounds scored in any of these assays.

SMILES | CYP2C9 activ | CD11b adhes enh | CYP2C19 inhib | CYP2C9 inhib | CYP2C19 act | CD11b adhes inh
CC(=O)NCCC(=O)Nc1ccc(C)c(F)c1 | 0.9 | 0.4 | 10.5 | 9.8 | 0.9 | -44.1
COc1ccc(C(C(=O)NC2CCCC2)N(Cc2ccccc2)C(=O)c2nsc(Cl)c2Cl)cc1 (stereo not drawn) | 0.4 | -4.4 | 61.0* | 63.9* | 0.4 | -5.2
COCc1cc(C)nc(NC2CCCCC2)c1C#N | 1 | -1.9 | -3.8 | 4.2 | 1 | 13.7
Cc1cccc(NC(=S)NC(NC(=O)OCc2ccccc2)C(Cl)(Cl)Cl)c1 (stereo not drawn) | 0.2 | -3.1 | 76.7* | 75.7* | 0.2 | 0.3
O=C(O)CC1SC(=Nc2ccccc2)N(c2ccccc2)C1=O (stereo not drawn) | 1.2 | -6.3 | -1.2 | -16.7 | 1 | -7.1
O=C(CN1C(=O)CC(c2ccco2)Sc2ccccc21)Nc1ccc2c(c1)OCCO2 (stereo not drawn) | 0.5 | -7.5 | 88.4* | 49.4 | 0.1 | -8.8
O=C(COC(=O)c1ccc(S(=O)(=O)NCc2ccco2)cc1)NCCC1=CCCCC1 | 1 | 54.3 | -21.8 | -3.0 | 1.2 | -4.3
CC(C)COc1ccc(CNC(=S)N/N=C/c2ccc([N+](=O)[O-])cc2)cc1 | 0.2 | 2.1 | 18.4 | 80.0* | 0.8 | -0.2
CCCCn1c(N)c(Sc2ccc(C)cc2)c(=O)[nH]c1=O | 0.6 | -4.4 | 52.9* | 40.8 | 0.5 | -15.0
O=C(CN1CCN(Cc2ccccc2F)C1=O)NCc1ccco1 | 1 | -1.2 | -0.5 | -0.2 | 1 | -5.0
O=C(COc1ccccc1)Nc1ccc(S(=O)(=O)NCc2ccco2)cc1 | 0.5 | -3.6 | 17.4 | 50.8* | 0.8 | 1.4
CCOC(=O)c1cnc2c(C)cccc2c1NCCc1ccc(OC)c(OC)c1 | 0.1 | -2.3 | 97.0* | 90.2* | 0 | 3.6
CCc1ccccc1OCc1nnc(N)s1 | 1.3 | 0.6 | 35.4 | -25.8 | 0.6 | -6.0
CC1(c2ccccn2)Nc2ccccc2-c2nc3ccccc3n21 (stereo not drawn) | 0.5 | -3.0 | 68.9* | 52.0* | 0.3 | -11.2
O=[N+]([O-])c1cccc(Cl)c1NCCNS(=O)(=O)c1ccccc1 | 2* | 1.5 | 60.3* | -104.7 | 0.4 | -1.3
CCN=C(NCC)SC1CC(=O)N(c2cccc(OCC)c2)C1=O (stereo not drawn) | 2.1* | 1.4 | 76.3* | -106.8 | 0.2 | -1.9
CCOC(=O)C1CCCN(Cc2sccc2C)C1 (stereo not drawn) | 1 | -3.9 | 48.5 | 3.9 | 0.5 | -5.3
CCOC(=O)C(CCCOc1cccc(CC)c1)C(=O)OCC | 0.9 | -1.9 | 10.8 | 12.8 | 0.9 | -15.4
Cc1nn(S(=O)(=O)c2cccs2)c(C)c1Sc1ccc([N+](=O)[O-])cc1 | 0.7 | -5.4 | 24.3 | 27.8 | 0.8 | 72.8
COc1cc2c(cc1NC(=O)c1cncc(Br)c1)oc1ccccc12 | 1.1 | 14.8 | -20.0 | -14.6 | 1.2 | -22.6
C/C(=N\N1CCN(C2c3ccccc3-c3ccccc32)CC1)c1ccncc1 | 0.5 | -1.0 | 77.3* | 51.5* | 0.2 | -10.5
O=C(NCc1ccccn1)c1cn(-c2ccccc2)nc1-c1ccc(Cl)cc1 | . | -3.3 | . | . | . | -2.9
COc1ccc(-n2c(C)cc(C(=O)COc3ccc(-n4cnnn4)cc3)c2C)cc1 | 0.9 | 57.0 | -9.3 | 6.3 | 1.1 | -7.5
O=S(=O)(NCCc1cn2ccccc2n1)c1cccs1 | 1 | -1.7 | 17.7 | 3.3 | 0.8 | -52.2
Cc1ccc(NCc2nnc(SCC(=O)Nc3cccc(O)c3)n2CC2CCCO2)c(C)c1 (stereo not drawn) | 0.2 | -2.0 | 66.9* | 80.6* | 0.3 | 22.9
SMILES | CYP2C9 activ | CD11b adhes enh | CYP2C19 inhib | CYP2C9 inhib | CYP2C19 act | CD11b adhes inh
Cc1cc(Nc2ccc(N3CCC(C)CC3)cc2)n2ncnc2n1 | 1 | 7.8 | -1.3 | 3.6 | 1 | -35.4
O=C(COc1ccc(Cl)cc1Cl)Nc1c(-c2cccs2)nc2ccccn12 | . | 2.6 | . | . | . | -3.0
Cc1[nH]c2ccccc2c1C(=O)CN1CCCC1 | 0.6 | -1.1 | 29.7 | 39.0 | 0.7 | -3.1
CCN(CC)CCNC(=O)Cn1c(C)cc2ccccc2c1=O | 1.1 | -4.3 | -8.3 | -14.2 | 1.1 | 4.2
Cc1ccc(NCCNc2ccc(C)cc2)cc1 | 0.9 | 3.6 | 100.0* | 11.5 | 0 | -4.3
COC(=O)c1cc2ccsc2n1CC(=O)Nc1cc(C)cc(C)c1 | 0.3 | 37.4 | 38.0 | 66.4* | 0.6 | -23.1
O=C1NC(=O)/C(=C\c2ccc(Sc3ccc(Cl)cc3)o2)N1 | 0.8 | -0.9 | 17.0 | 20.0 | 0.8 | -4.2
O=C1NN(c2ccccc2)C(=O)/C1=C\c1cccc(OC(=O)c2cccs2)c1 | 0 | 4.5 | 51.9* | 95.8* | 0.5 | -6.9
COc1cc2c(cc1OC)-c1cc(Nc3ccc4c(c3)OCCO4)nc(=O)n1CC2 | 0.3 | . | 36.5 | 66.9* | 0.6 | .
O=C(c1ccco1)N1CCN(C(=O)c2snc3ccc(Cl)cc23)CC1 | 0.5 | -3.7 | 17.6 | 48.7 | 0.8 | 3.5
CC(=O)Nc1ccc(S(=O)(=O)N2CCN(c3ccc(C)c(Cl)c3)CC2)cc1 | 0.5 | 4.6 | 36.6 | 53.0* | 0.6 | -1.7
COc1ccc(OC(=O)c2cccc([N+](=O)[O-])c2)c(C(=O)/C=C/c2cccs2)c1 | 0.3 | 1.7 | 62.0* | 74.8* | 0.4 | -19.6
Cc1ccc(C)c(C(=O)CC2(O)C(=O)N(C)c3ccccc32)c1 (stereo not drawn) | 1 | -1.1 | 24.2 | -3.6 | 0.8 | -4.0
O=C(O)c1cn(-c2ccc(F)c(F)c2)c2c(F)c(F)c(F)c(F)c2c1=O | 0.9 | . | 9.4 | 6.6 | 0.9 | .
CCOC(=O)N1CCN(C(=O)COc2ccc(S(=O)(=O)Nc3ccc(OCC)cc3)cc2)CC1 | 0.5 | -3.3 | 22.4 | 50.6* | 0.8 | 28.2
OCC1OC(n2nnc3ccccc32)C(O)C(O)C1O (stereo not drawn) | 1.2 | 1.0 | -14.5 | -18.9 | 1.1 | 9.8
Cc1nnc(SCCn2c(N3CCCC(C)C3)nc3c2c(=O)n(C)c(=O)n3C)s1 (stereo not drawn) | 0.8 | 3.9 | 4.0 | 23.3 | 1 | -1.9
COc1cc(NC(=O)CCc2ccccc2)c(C(=O)O)cc1OC | 0.8 | -5.5 | 1.1 | 18.1 | 1 | 11.2
Cc1ccc(-n2sc3ccccc3c2=O)cc1S(=O)(=O)N1CCCCC1 | 0.1 | -8.8 | 30.3 | 89.1* | 0.7 | 73.2
COc1ccccc1N1CCN(C/C(C)=C/c2ccccc2)CC1 | 0.9 | -2.5 | 22.9 | 14.5 | 0.8 | -2.3
CNc1nc(Sc2ccc(C)cc2)cc(C(F)(F)F)n1 | 0.9 | . | -1.1 | 7.3 | 1 | .
Clc1ncccc1-c1nc2ccccc2n1Cc1ccccc1 | 0.8 | . | 24.6 | 20.8 | 0.8 | .
C=CCn1c(SCC(=O)Nc2sccc2C#N)nc2sc(C)c(C)c2c1=O | 0.7 | 95.4 | -7.1 | 30.3 | 1.1 | -18.7
